Records with an inconclusive call do not appear. Active and inactive are the calls of the source. Unless noted, calls come from the whole dose curve; as a rule, active = well fitted curve in the direction sought with a large enough effect; inconclusive = small, poorly fitted or top-dose-only effect, or another doubt; inactive = no such curve, though single readings can be large; an effect the other way counts as inactive or inconclusive.
Experiments:
[1] = molecular target: Lysosomal acid glucosylceramidase (Homo sapiens) (UniProt P04062); experiment: Glucocerebrosidase-p2 (AID 348; in the data active = potency below about 10 µM; note: potency is the fitted concentration of half-maximal effect); conditions: purified GBA, blue fluorogenic substrate, 40 min
Chain of Lysosomal acid glucosylceramidase (Homo sapiens) (P04062 whole entry, looked up): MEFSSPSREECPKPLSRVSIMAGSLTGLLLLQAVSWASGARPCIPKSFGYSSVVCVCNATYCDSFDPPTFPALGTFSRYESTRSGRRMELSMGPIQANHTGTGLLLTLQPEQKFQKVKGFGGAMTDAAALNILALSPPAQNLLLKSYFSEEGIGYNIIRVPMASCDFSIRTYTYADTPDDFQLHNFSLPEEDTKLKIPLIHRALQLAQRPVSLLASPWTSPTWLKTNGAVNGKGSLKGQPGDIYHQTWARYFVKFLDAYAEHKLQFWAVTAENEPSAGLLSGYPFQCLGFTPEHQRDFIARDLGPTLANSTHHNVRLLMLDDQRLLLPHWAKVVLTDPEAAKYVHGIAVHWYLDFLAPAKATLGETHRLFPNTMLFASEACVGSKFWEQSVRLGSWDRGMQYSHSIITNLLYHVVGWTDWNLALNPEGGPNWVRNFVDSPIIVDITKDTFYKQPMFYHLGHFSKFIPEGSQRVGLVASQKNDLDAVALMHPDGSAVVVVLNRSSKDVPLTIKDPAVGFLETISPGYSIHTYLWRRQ
Outline: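 Compounds titrated from 0.6 nM upwards against 0.2 nM enzyme in pH 5.9 citric acid/KH2PO4, taurocholate, tween-20; blue fluorogenic substrate 80 uM, 40 min room temperature, stopped and read Ex 365/Em 440 for AC50.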

[2] = AP1 Signaling Pathway (AID 357; active = well fitted curve in either direction with a large enough effect, not every such curve was filed as active;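 note: ME-180 reporter cells stimulated with EGF at its EC50 level; % is set by controls: 0 for no effect and ±100 for the full control effect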); conditions: ME-180 AP-1-bla reporter, EGF-induced, beta-lactamase ratio, 5 h; at 7.69 µM (top of the series) unless noted
Outline: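 Read-out was the 460nm/530nm emission ratio (excitation 405nm) after CCF4 loading for 2.5 hours at room temperature. Cells carried an AP-1-driven beta-lactamase reporter, were stimulated with EC50 EGF plus compound for 5 hours, and AC50 values came from titrations.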

[3] = molecular target: Cytochrome P450 1A2 (Homo sapiens) (UniProt P05177); experiment: p450-cyp1a2 (AID 410; calls by dose curve; note: potency is the fitted concentration of half-maximal effect;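 for activity change, negative = inhibition: -100% = full effect of reference inhibitor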); conditions: recombinant CYP1A2, luciferin-ME demethylation, luminescence; series mostly up to 57 µM
Chain of Cytochrome P450 1A2 (Homo sapiens) (P05177 whole entry, looked up): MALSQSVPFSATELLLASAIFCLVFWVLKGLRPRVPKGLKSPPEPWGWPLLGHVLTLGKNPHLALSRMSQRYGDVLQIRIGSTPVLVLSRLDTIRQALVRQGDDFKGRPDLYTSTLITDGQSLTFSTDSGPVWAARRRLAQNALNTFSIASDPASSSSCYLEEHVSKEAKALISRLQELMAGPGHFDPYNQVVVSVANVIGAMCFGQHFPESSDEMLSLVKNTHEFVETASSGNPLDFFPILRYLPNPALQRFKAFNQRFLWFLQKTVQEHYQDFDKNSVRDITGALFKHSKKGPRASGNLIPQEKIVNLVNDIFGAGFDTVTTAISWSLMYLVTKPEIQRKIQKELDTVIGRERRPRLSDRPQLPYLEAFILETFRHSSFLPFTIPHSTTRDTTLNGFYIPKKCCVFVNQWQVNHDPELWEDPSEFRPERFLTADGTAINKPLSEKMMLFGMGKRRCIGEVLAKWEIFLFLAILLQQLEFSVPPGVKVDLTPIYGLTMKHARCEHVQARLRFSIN
Outline: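 Inhibition was calculated relative to 57 uM furafylline (full inhibition). The reaction used human CYP1A2 at 20nM with Luciferin-ME at its Km, 100uM, driven by an NADPH-regenerating system for 60 min at room temperature.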

[4] = NFAT Signaling Pathway (AID 444; active = well fitted curve in either direction with a large enough effect, not every such curve was filed as active;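 note: carbachol stimulus at about its EC50 of 1 µM final; % is set by controls: 0 for no effect and ±100 for the full control effect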); conditions: Jurkat NFAT-bla M1, carbachol, beta-lactamase ratio, 5 h; at 7.69 µM (top of the series) unless noted
Outline: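 Jurkat cells carrying an NFAT-driven β-lactamase reporter and co-transfected muscarinic M1 receptor were treated with compound plus carbachol (1 uM final, an EC50 level) for 5 h at 37 °C. CCF4 loading followed for 1 h at RT; 460/530 nm ratio gave %activity.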

[5] = Stat Signaling Pathway (AID 446; active = well fitted curve in either direction with a large enough effect, not every such curve was filed as active;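 note: ME-180 cervical cancer cells given 40 pM IL-6 alongside compound; SIE-controlled beta-lactamase reporter measured as 460/530 nm FRET emission ratio; % is set by controls: 0 for no effect and ±100 for the full control effect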); conditions: ME-180 SIE beta-lactamase reporter, IL-6 stimulated, 5 h; at 7.69 µM (top of the series) unless noted
Outline: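 ME-180 SIE-bla cells; overnight plating; cpd + IL-6 40 pM, 5 h, 37 C; LiveBLAzer 2.5 h RT; 460/530 nm emission ratio. Normalized to 300 pM IL-6 and 125 nM JAK inhibitor controls.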

[6] = molecular target: Glucocorticoid receptor (Homo sapiens) (UniProt P04150); experiment: GR-GFP Redistribution (AID 450;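 active = compounds whose dose series gives a full or clear partial fitted curve of increased nuclear translocation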; note: potency is the fitted concentration of half-maximal effect); conditions: U2OS GR-GFP nuclear translocation, laser cytometry, 2 h
Chain of Glucocorticoid receptor (Homo sapiens) (P04150 whole entry, looked up, the tested form may be a part): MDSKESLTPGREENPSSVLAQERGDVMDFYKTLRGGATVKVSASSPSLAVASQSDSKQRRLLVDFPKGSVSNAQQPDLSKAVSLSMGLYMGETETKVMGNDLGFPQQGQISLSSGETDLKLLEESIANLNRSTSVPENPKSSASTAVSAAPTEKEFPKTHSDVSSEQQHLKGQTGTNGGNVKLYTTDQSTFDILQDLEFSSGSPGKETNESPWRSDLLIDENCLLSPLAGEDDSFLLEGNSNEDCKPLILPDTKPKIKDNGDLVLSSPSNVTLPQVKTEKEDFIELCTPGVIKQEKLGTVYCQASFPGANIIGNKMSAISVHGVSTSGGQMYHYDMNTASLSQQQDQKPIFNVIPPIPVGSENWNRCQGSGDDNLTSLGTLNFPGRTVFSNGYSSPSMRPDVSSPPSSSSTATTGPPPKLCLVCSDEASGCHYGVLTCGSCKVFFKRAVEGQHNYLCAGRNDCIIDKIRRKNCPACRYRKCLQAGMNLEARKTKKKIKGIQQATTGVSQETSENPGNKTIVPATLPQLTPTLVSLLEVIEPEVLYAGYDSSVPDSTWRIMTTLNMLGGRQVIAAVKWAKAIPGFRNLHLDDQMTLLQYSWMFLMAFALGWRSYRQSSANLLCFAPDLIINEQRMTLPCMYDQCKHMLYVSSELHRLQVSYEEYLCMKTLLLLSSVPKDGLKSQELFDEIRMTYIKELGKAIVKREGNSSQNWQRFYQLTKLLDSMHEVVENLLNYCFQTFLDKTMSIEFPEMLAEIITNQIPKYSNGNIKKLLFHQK

[7] = molecular target: Glucocorticoid receptor (Homo sapiens) (UniProt P04150); experiment: GR-EFC Redistribution (AID 451; calls by dose curve; note: potency is the fitted concentration of half-maximal effect); conditions: CHO-K1 GR-EFC translocation, beta-gal luminescence, 2 h
Outline: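 CHO-K1 cells stably expressing nuclear-localized β-gal enzyme acceptor and GR fused C-terminally to the enzyme donor fragment; ligand-driven nuclear translocation restores β-gal by complementation. Compounds titrated up to 46 uM final, 2 h at 37 °C; luminescence read.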

[8] = molecular target: Mitogen-activated protein kinase 10 (Mus musculus) (UniProt Q61831); experiment: JNK3 AlphaScreen Assay (AID 530; active = well fitted curve in either direction with a large enough effect, not every such curve was filed as active;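 note: kinase came from lysate of stimulated human HepG2 cells; signal reports phosphorylation of biotinylated GST-cJun 1-79 at Ser73 with 10 µM ATP; % is set by controls: 0 for no effect and ±100 for the full control effect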); conditions: JNK3 lysate, c-Jun phosphorylation; series mostly up to 57.1 µM
Outline: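 JNK3 came from HepG2 lysates pre-activated with IL-1beta and TNF-alpha and phosphorylated biotinylated GST-cJun (1-79) at 10 uM ATP, pH 7.6, room temperature. Compounds were titrated. AlphaScreen signal used anti-phospho-cJun (Ser73) antibody.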

[9] = molecular target: 3',5'-cyclic-AMP phosphodiesterase 4B (Homo sapiens) (UniProt Q07343); experiment: qHTS Assay for Inhibitors of PDE-IV (AID 607; active = well fitted activation curve with a large enough effect in the main read-out, with a control signal flat, not every such curve was filed as active; note: % of control where 0% means no effect); conditions: HEK293 ACTOne CNG channel cells, membrane potential fluorescence; series mostly up to 22.9 µM
Chain of 3',5'-cyclic-AMP phosphodiesterase 4B (Homo sapiens) (Q07343 whole entry, looked up): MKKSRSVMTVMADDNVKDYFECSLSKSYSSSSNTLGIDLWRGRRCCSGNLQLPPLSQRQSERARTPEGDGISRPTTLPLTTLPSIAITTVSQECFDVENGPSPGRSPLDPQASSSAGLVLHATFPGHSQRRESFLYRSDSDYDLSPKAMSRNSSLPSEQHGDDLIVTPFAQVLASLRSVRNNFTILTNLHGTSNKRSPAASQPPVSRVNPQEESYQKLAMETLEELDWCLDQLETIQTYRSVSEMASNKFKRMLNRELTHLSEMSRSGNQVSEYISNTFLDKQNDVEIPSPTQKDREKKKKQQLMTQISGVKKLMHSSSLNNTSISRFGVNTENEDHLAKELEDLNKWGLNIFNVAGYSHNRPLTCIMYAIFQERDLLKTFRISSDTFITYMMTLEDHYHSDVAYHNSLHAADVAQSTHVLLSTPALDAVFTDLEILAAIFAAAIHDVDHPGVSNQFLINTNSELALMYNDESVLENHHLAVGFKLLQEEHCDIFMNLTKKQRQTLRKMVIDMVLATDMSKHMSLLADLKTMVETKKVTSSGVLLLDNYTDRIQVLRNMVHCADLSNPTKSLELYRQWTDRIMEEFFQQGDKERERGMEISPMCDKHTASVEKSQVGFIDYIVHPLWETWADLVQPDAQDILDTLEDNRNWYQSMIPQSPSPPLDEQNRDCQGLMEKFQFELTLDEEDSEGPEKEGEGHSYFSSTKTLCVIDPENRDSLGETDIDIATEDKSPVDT
Outline: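 ACTOne HEK293 cells carry a modified cAMP-gated CNG channel and express endogenous PDE4; plated 1000 cells/well, compounds up to 22.9 uM final. Membrane-potential dye fluorescence (ex 535/em 590) was read; parental cells received 10 uM forskolin + 100 uM RO 20-1724.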

[10] = molecular target: Cytochrome P450 3A4 (Homo sapiens) (UniProt P08684); experiment: qHTS Assay for Activators of Cytochrome P450 3A4 (AID 885); conditions: recombinant CYP3A4, Luciferin-PPXE luminescence, 60 min; series mostly up to 57.1 µM; note: nearly all actives have a fitted effect of over 65% in size
Chain of Cytochrome P450 3A4 (Homo sapiens) (P08684 whole entry, looked up): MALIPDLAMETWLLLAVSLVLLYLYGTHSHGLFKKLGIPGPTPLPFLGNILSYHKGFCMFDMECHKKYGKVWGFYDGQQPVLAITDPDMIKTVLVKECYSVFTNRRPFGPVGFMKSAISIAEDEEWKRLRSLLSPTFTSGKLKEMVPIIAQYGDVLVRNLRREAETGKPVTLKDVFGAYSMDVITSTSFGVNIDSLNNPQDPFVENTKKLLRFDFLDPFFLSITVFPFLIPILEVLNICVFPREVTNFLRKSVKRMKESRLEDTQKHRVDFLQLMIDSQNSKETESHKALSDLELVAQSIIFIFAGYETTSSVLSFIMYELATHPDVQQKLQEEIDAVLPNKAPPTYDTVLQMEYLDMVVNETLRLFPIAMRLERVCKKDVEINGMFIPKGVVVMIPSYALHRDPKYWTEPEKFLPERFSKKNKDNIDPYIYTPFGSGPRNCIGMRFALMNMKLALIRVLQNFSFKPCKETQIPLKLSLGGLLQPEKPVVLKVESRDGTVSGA
Outline: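 20nM CYP3A4 + 25uM Luciferin-PPXE (=KM), 200mM KPO4; cpd 10 min RT; NADPH regen, 60 min RT; stop w/ detection buffer, 20 min; luminescence. Normalized to 57 uM ketoconazole.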

[11] = molecular target: Dual specificity protein kinase CLK4 (Homo sapiens) (UniProt Q9HAZ1); experiment: qHTS Assay for Inhibitors of CDC-like Kinase 4 (ADP-FP Assay) (AID 1795); conditions: Transcreener ADP fluorescence polarization; series mostly up to 50 µM; note: nearly all actives have a fitted effect of over 60% in size; note: potency is the fitted concentration of half-maximal effect
Chain of Dual specificity protein kinase CLK4 (Homo sapiens) (Q9HAZ1 whole entry, looked up): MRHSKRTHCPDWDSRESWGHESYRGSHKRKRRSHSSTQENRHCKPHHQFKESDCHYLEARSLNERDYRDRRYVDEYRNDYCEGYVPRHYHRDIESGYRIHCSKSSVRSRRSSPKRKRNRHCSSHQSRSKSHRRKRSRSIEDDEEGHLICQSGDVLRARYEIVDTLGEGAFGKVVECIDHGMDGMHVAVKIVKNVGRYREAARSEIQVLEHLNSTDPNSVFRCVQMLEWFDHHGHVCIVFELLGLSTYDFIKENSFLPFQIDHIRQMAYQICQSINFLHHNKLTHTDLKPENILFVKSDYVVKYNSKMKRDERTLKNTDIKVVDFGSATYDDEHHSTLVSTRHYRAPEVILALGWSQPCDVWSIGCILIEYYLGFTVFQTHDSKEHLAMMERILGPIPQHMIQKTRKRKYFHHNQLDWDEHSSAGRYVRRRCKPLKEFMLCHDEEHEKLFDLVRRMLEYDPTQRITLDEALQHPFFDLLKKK
Outline: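 Recombinant human Clk4 (6.25 nM) phosphorylated RS repeat peptide (100 uM) with 1 uM ATP in Tris pH 7.5/MgCl2/EGTA/DTT/Triton buffer for one hour. ADP was quantified by Transcreener competitive fluorescence polarization against an ADP calibration curve.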

[12] = molecular target: Ubiquitin carboxyl-terminal hydrolase 1 (Homo sapiens) (UniProt O94782); experiment: Inhibitors of USP1/UAF1: Pilot qHTS (AID 504865); conditions: purified USP1/UAF1, Ub-rhodamine cleavage fluorescence; series mostly up to 54.9 µM; note: nearly all actives have a fitted effect of over 35% in size; note: potency is the fitted concentration of half-maximal effect
Chain of Ubiquitin carboxyl-terminal hydrolase 1 (Homo sapiens) (O94782 whole entry, looked up): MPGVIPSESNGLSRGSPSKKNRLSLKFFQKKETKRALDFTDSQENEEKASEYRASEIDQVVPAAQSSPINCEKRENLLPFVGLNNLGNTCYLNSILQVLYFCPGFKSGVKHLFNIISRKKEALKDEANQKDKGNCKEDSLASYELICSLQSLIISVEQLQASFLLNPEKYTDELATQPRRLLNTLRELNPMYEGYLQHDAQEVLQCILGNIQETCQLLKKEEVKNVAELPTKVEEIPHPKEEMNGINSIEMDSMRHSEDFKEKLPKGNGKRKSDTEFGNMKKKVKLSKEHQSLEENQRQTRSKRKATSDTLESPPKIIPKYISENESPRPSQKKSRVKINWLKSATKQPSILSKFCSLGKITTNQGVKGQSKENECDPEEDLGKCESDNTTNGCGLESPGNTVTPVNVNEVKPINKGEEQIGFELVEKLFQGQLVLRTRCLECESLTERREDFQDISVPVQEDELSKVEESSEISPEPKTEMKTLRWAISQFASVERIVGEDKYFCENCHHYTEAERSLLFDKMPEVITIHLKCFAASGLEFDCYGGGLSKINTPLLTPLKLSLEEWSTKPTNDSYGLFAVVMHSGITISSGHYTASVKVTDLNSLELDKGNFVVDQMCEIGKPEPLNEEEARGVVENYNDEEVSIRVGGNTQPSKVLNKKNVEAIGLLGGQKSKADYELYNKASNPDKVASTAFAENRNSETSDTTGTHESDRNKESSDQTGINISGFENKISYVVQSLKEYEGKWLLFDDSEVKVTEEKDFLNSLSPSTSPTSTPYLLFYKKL
Outline: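 USP1/UAF1 complex (1nM) preincubated with compound 15 min at room temperature, then Ub-Rho substrate (150nM final) added. Fluorescence read kinetically at 480/540 nm, 6 reads every 60 seconds. Buffer: 50mM HEPES pH 7.8, 0.5mM EDTA, 0.1 mg/ml BSA, 1mM TCEP, 0.01% Tween-20.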

[13] = Primary qHTS for small molecule stabilizers of the endoplasmic reticulum resident proteome: Secreted ER Calcium Modulated Protein (SERCaMP) assay (AID 1508630); conditions: SH-SY5Y GLuc-SERCaMP (Gaussia luciferase released on ER calcium loss) secretion, thapsigargin, luminescence; series mostly up to 38.4 µM; note: % is set by controls: 0 for no effect and ±100 for the full control effect
Outline: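 GLuc-SERCaMP-expressing SH-SY5Y cells, pretreated 16 h with compound, are challenged with thapsigargin to empty ER calcium stores; after 4 h, coelenterazine is added directly to the medium and luminescence is imaged.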

[14] = molecular target: Cytochrome P450 3A4 (Homo sapiens) (UniProt P08684); experiment: qHTS Assay for Inhibitors and Substrates of Cytochrome P450 3A4 (AID 884); conditions: recombinant CYP3A4, Luciferin-PPXE luminescence; series mostly up to 57.1 µM; note: potency is the fitted concentration of half-maximal effect; nearly all actives have a fitted effect of over 50% in size
Outline: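 20 nM human CYP3A4 with 25 uM Luciferin-PPXE (at KM) in 200 mM KPO4, preincubated 10 min with compound; NADPH regeneration started a 60 min RT reaction. Luciferin detected by luminescence, normalized to 57 uM ketoconazole as full inhibition.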

[15] = molecular target: Cytochrome P450 2C19 (Homo sapiens) (UniProt P33261); experiment: qHTS Assay for Inhibitors and Substrates of Cytochrome P450 2C19 (AID 899); conditions: recombinant CYP2C19, luciferin-H EGE luminescence; series mostly up to 57.1 µM; note: potency is the fitted concentration of half-maximal effect; nearly all actives have a fitted effect of over 60% in size
Chain of Cytochrome P450 2C19 (Homo sapiens) (P33261 whole entry, looked up): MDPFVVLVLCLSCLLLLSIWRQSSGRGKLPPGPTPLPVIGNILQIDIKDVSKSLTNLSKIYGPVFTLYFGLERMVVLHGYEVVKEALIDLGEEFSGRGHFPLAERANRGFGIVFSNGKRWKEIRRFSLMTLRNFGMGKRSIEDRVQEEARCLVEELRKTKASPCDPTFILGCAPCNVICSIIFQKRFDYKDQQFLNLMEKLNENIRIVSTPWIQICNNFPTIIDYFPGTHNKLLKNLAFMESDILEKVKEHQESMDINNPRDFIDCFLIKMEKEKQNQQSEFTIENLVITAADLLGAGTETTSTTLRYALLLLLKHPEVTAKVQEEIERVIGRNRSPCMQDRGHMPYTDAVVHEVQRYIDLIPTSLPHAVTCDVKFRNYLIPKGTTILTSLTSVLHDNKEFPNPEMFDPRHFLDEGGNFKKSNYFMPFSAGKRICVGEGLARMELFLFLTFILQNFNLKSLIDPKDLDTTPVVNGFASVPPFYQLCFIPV
Outline: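 Human CYP2C19 (5nM) with Luciferin-H EGE at 10uM (its KM) in 50mM KPO4 was preincubated with compound for 10 min at 37C. NADPH regeneration started a 60 min 37C reaction. Luciferin was read by luminescence, normalized to 57uM ketoconazole.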

[16] = qHTS Assay for Identification of Small Molecule Agonists for Hypoxia Response Element Signaling Pathway (AID 914; active = well fitted activation curve with a large enough effect in the signal ratio, with a control signal flat, not every such curve was filed as active; the % refers to the signal ratio; note: % of control where 0% means no effect); conditions: ME-180 (cervical carcinoma) HRE-bla reporter, beta-lactamase ratio, CoCl2, 17 h; activation: active compounds read high
Outline: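 Positive modulation of EC50 CoCl2-induced hypoxia response element signaling is measured in ME-180 cells with a beta-lactamase reporter. Compounds are titrated, incubation runs 17 hours, and %Activity derives from the blue/green ratio.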

COc1ccccc1CNc1cc(-c2ccoc2)ncn1
inactive: Potency [1] > 11.4 µM | activity change, negative = inhibition [2] -15.7% | activity change, negative = inhibition [4] -9.53% | activity, negative = inhibition [5] 6.29% | Potency [6] > 46 µM | Potency [7] > 46 µM | Potency [8] | Potency [9] | Potency [10] | Potency [11] | Potency [12] | outcome [13]
active: Potency [3] 15.8 µM

COc1cccc(Cn2c(=O)c(-c3cccc(C#N)c3)nc3cnc(OC)nc32)c1
active: Potency [3] 10 µM | Potency [14] 3.16 µM
inactive: Potency [1] > 11.4 µM | activity change, negative = inhibition [2] -6.86% | activity change, negative = inhibition [4] -8.15% | activity, negative = inhibition [5] -4.38% | Potency [6] > 9.22 µM | Potency [7] > 46 µM | Potency [8] | Potency [10] | Potency [11] | Potency [12] | outcome [13]

COc1ccc2[nH]cc(CCNc3ccnc(-c4ccc5c(c4)OCO5)n3)c2c1
inactive: activity change, negative = inhibition [2] -11.1% | activity change, negative = inhibition [4] -4.51% | activity, negative = inhibition [5] -13.4% | Potency [6] > 46 µM | Potency [7] > 46 µM | Potency [8] | Potency [9] | Potency [10] | Potency [11] | Potency [12] | outcome [13]
active: Potency [1] 7.76 µM | Potency [3] 0.631 µM | Potency [14] 2.51 µM | Potency [15] 0.631 µM

CN(C)C(=O)c1ccc(-c2ccc3ncnc(N4CCNCC4)c3c2)cc1
inactive: Potency [1] > 11.4 µM | activity change, negative = inhibition [2] -26.4% | Potency [3] | activity change, negative = inhibition [4] 4.61% | activity, negative = inhibition [5] -3.14% | Potency [6] > 46 µM | Potency [7] > 46 µM | Potency [8] | Potency [9] | Potency [11] | Potency [12] | outcome [13]

Cc1ccccc1-c1ccc2ncnc(NCc3cccs3)c2c1
inactive: Potency [1] > 11.4 µM | activity change, negative = inhibition [2] -9.99% | activity change, negative = inhibition [4] -15.8% | activity, negative = inhibition [5] -13.1% | Potency [6] > 46 µM | Potency [7] > 46 µM | Potency [8] | Potency [10] | activation [16] 2.83% | outcome [13]
active: Potency [3] 2.51 µM | Potency [14] 3.98 µM | Potency [11] 3.55 µM | Potency [12] 14.1 µM

COc1ccc2[nH]cc(CCNc3ccnc(-c4ccccc4C)n3)c2c1
active: Potency [3] 0.316 µM | Potency [15] 2.51 µM
inactive: activity change, negative = inhibition [2] -8.02% | activity change, negative = inhibition [4] 8.54% | activity, negative = inhibition [5] -1.84% | Potency [6] > 46 µM | Potency [7] > 46 µM | Potency [8] | Potency [9] | Potency [10] | Potency [11] | Potency [12] | outcome [13]

Cc1cnc(CNc2cc(-c3c(C)noc3C)ncn2)cn1
inactive: Potency [1] > 11.4 µM | activity change, negative = inhibition [2] 23.4% | activity change, negative = inhibition [4] 7.12% | activity, negative = inhibition [5] 12.1% | Potency [6] > 46 µM | Potency [7] > 46 µM | Potency [8] | Potency [9] | Potency [11] | Potency [12] | outcome [13]

c1csc(CNc2nc(-c3ccc4c(c3)OCO4)nc3ccccc23)c1
active: Potency [3] 0.794 µM | Potency [15] 3.16 µM
inactive: Potency [1] > 11.4 µM | activity change, negative = inhibition [2] 0.483% | activity, negative = inhibition [5] -13.1% | Potency [6] > 46 µM | Potency [7] > 46 µM | Potency [8] | Potency [10] | Potency [11] | outcome [13]

CCNc1ncc2nc(-c3cc(F)cc(F)c3)c(=O)n(CCOC)c2n1
active: Potency [3] 3.16 µM
inactive: Potency [1] > 11.4 µM | Potency [6] > 9.22 µM | Potency [7] > 46 µM | Potency [8] | Potency [10] | Potency [11] | Potency [12] | outcome [13]

CN(C)C(=O)c1ccc(-c2ccc3ncnc(N(C)Cc4ccco4)c3c2)cc1
active: Potency [11] 7.08 µM
inactive: Potency [1] > 11.4 µM | activity change, negative = inhibition [4] 8.43% | activity, negative = inhibition [5] -9.98% | Potency [6] > 46 µM | Potency [7] > 46 µM | Potency [8] | Potency [12] | outcome [13]

c1ccc(CNc2cc(-c3ccoc3)ncn2)cc1
inactive: Potency [1] > 11.4 µM | activity change, negative = inhibition [4] -2.19% | activity, negative = inhibition [5] -2.59% | Potency [6] > 46 µM | Potency [7] > 46 µM | Potency [8] | Potency [9] | Potency [10] | Potency [11] | Potency [12] | outcome [13]
active: Potency [3] 25.1 µM

COc1ccc2[nH]cc(CCNc3cc(-c4c(C)noc4C)ncn3)c2c1
inactive: Potency [1] > 11.4 µM | activity change, negative = inhibition [2] 8.05% | activity change, negative = inhibition [4] 0.421% | activity, negative = inhibition [5] -0.948% | Potency [7] > 46 µM | Potency [8] | Potency [9] | Potency [11] | Potency [12] | outcome [13]

COc1ccc(CNc2ncncc2-c2cccc(NS(C)(=O)=O)c2)c(OC)c1
inactive: Potency [1] > 2.29 µM | activity change, negative = inhibition [2] -14.5% | activity, negative = inhibition [5] 17.9% | Potency [6] > 46 µM | Potency [7] > 46 µM | Potency [8] | Potency [9] | Potency [10] | Potency [11] | Potency [12] | outcome [13]
active: Potency [3] 15.8 µM

CN(C)C(=O)c1ccc(-c2ccc3ncnc(N4CCOCC4)c3c2)cc1
inactive: Potency [1] > 11.4 µM | activity change, negative = inhibition [2] -25.6% | activity change, negative = inhibition [4] 11.5% | activity, negative = inhibition [5] -8.9% | Potency [6] > 46 µM | Potency [7] > 46 µM | Potency [8] | Potency [9] | Potency [10] | Potency [11] | Potency [12] | outcome [13]
